# According to PubChem BioAssay AID1159580 (chemical genetic matrix, 2015):
# Where “and” joins values, the source holds several entries; their conditions need not be identical. Equal values may be shown once. Among all 5,500 compounds or so, about 2,000 (36%) were called active. About 18% were inconclusive and are not listed. Cut-off read from the data, not from the text of the source: active = normalized growth mostly below about 0.91 (no sharp cut-off); inconclusive = no clear call, values can overlap the other calls; inactive = mostly above about 0.92. This is one part of the list.
# Experiment: chemical genetic growth profiling, strain panel (AID 1159580);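 note: tested at 20 µM; growth read once vehicle control cultures reached saturation at 30 °C; 1 = growth at the plate median or of vehicle wells; lower values mean less growth of the strain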
# Conditions: S. cerevisiae deletion strains, growth OD
structure (smiles),measurement,setting,value
S=c1[nH]c2ccccc2s1,normalized growth,"locus YAL013W, strain DEP1, stronger effect = lower value",1 (inactive)
same,normalized growth,"locus YAL021C, strain ccr4, stronger effect = lower value",0.941 (inactive)
same,normalized growth,"locus YAL026C, strain drs2, stronger effect = lower value",0.891 (active)
same,normalized growth,"locus YAL030W, strain snc1, stronger effect = lower value",0.992 (inactive)
same,normalized growth,"locus YBL061C, strain skt5, stronger effect = lower value",0.986 (inactive)
same,normalized growth,"locus YBR009C, strain hhf1, stronger effect = lower value",0.972 (inactive)
same,normalized growth,"locus YBR021W, strain FUR4, stronger effect = lower value",1.06 (inactive)
same,normalized growth,"locus YBR023C, strain chs3, stronger effect = lower value",1.01 (inactive)
same,normalized growth,"locus YBR171W, strain sec66, stronger effect = lower value",0.965 (inactive)
same,normalized growth,"locus YBR229C, strain ROT2, stronger effect = lower value",0.989 (inactive)
same,normalized growth,"locus YBR231C, strain swc5, stronger effect = lower value",0.946 (inactive)
same,normalized growth,"locus YBR279W, strain paf1, stronger effect = lower value",0.982 (inactive)
same,normalized growth,"locus YCL011C, strain gbp2, stronger effect = lower value",0.966 (inactive)
same,normalized growth,"locus YCL016C, strain dcc1, stronger effect = lower value",1.02 (inactive)
same,normalized growth,"locus YCL029C, strain bik1, stronger effect = lower value",0.989 (inactive)
same,normalized growth,"locus YCL069W, strain vba3, stronger effect = lower value",0.983 (inactive)
same,normalized growth,"locus YCR088W, strain abp1, stronger effect = lower value",0.981 (inactive)
same,normalized growth,"locus YDL005C, strain med2, stronger effect = lower value",0.996 (inactive)
same,normalized growth,"locus YDL035C, strain GPR1, stronger effect = lower value",0.948 (inactive)
same,normalized growth,"locus YDL040C, strain nat1, stronger effect = lower value",0.983 (inactive)
same,normalized growth,"locus YDL074C, strain BRE1, stronger effect = lower value",0.975 (inactive)
same,normalized growth,"locus YDL101C, strain DUN1, stronger effect = lower value",0.99 (inactive)
same,normalized growth,"locus YDL134C, strain PPH21, stronger effect = lower value",0.985 (inactive)
same,normalized growth,"locus YDL185W, strain tfp1, stronger effect = lower value",0.979 (inactive)
same,normalized growth,"locus YDL192W, strain arf1, stronger effect = lower value",0.985 (inactive)
same,normalized growth,"locus YDR001C, strain nth1, stronger effect = lower value",0.992 (inactive)
same,normalized growth,"locus YDR069C, strain doa4, stronger effect = lower value",0.951 (inactive)
same,normalized growth,"locus YDR101C, strain arx1, stronger effect = lower value",1.01 (inactive)
same,normalized growth,"locus YDR137W, strain rgp1, stronger effect = lower value",0.808 (active)
same,normalized growth,"locus YDR150W, strain NUM1, stronger effect = lower value",0.986 (inactive)
same,normalized growth,"locus YDR159W, strain sac3, stronger effect = lower value",0.992 (inactive)
same,normalized growth,"locus YDR162C, strain NBP2, stronger effect = lower value",0.986 (inactive)
same,normalized growth,"locus YDR195W, strain ref2",1.18 [resistant] (active)
same,normalized growth,"locus YDR297W, strain sur2, stronger effect = lower value",0.97 (inactive)
same,normalized growth,"locus YDR318W, strain mcm21, stronger effect = lower value",0.996 (inactive)
same,normalized growth,"locus YDR334W, strain swr1, stronger effect = lower value",0.972 (inactive)
same,normalized growth,"locus YDR335W, strain msn5, stronger effect = lower value",0.984 (inactive)
same,normalized growth,"locus YDR388W, stronger effect = lower value",0.987 (inactive)
same,normalized growth,"locus YDR392W, strain spt3, stronger effect = lower value",0.879 (inactive)
same,normalized growth,"locus YDR502C, strain sam2, stronger effect = lower value",1 (inactive)
same,normalized growth,"locus YEL003W, strain gim4, stronger effect = lower value",0.952 (inactive)
same,normalized growth,"locus YEL037C, strain rad23, stronger effect = lower value",0.975 (inactive)
same,normalized growth,"locus YEL061C, strain CIN8 (second series), stronger effect = lower value",0.973 (inactive)
same,normalized growth,"locus YEL061C, strain CIN8, stronger effect = lower value",1.01 (inactive)
same,normalized growth,"locus YER015W, strain faa2, stronger effect = lower value",0.965 (inactive)
same,normalized growth,"locus YER016W, strain bim1, stronger effect = lower value",0.987 (inactive)
same,normalized growth,"locus YER110C, stronger effect = lower value",0.998 (inactive)
same,normalized growth,"locus YER111C, strain swi4, stronger effect = lower value",0.979 (inactive)
same,normalized growth,"locus YER155C, strain BEM2 (second series), stronger effect = lower value",0.986 (inactive)
same,normalized growth,"locus YER155C, strain BEM2, stronger effect = lower value",0.986 (inactive)
same,normalized growth,"locus YER167W, strain BCK2, stronger effect = lower value",1.02 (inactive)
same,normalized growth,"locus YFR010W, strain ubp6, stronger effect = lower value",0.95 (inactive)
same,normalized growth,"locus YGL078C, strain dbp3, stronger effect = lower value",1.02 (inactive)
same,normalized growth,"locus YGL086W, strain mad1, stronger effect = lower value",0.965 (inactive)
same,normalized growth,"locus YGL167C, strain pmr1, stronger effect = lower value",0.995 (inactive)
same,normalized growth,"locus YGL173C, strain kem1, stronger effect = lower value",0.91 (inactive)
same,normalized growth,"locus YGL227W, strain vid30, stronger effect = lower value",0.996 (inactive)
same,normalized growth,"locus YGL240W, strain doc1, stronger effect = lower value",0.923 (inactive)
same,normalized growth,"locus YGL248W, strain PDE1, stronger effect = lower value",0.991 (inactive)
same,normalized growth,"locus YGL253W, strain hxk2, stronger effect = lower value",0.938 (inactive)
same,normalized growth,"locus YGR078C, strain PAC10, stronger effect = lower value",0.958 (inactive)
same,normalized growth,"locus YGR135W, strain pre9, stronger effect = lower value",0.964 (inactive)
same,normalized growth,"locus YGR229C, strain SMI1, stronger effect = lower value",0.804 (active)
same,normalized growth,"locus YGR252W, strain gcn5, stronger effect = lower value",0.691 (active)
same,normalized growth,"locus YHR013C, strain ard1, stronger effect = lower value",1.02 (inactive)
same,normalized growth,"locus YHR027C, strain rpn1, stronger effect = lower value",0.903 (active)
same,normalized growth,"locus YHR030C, strain SLT2, stronger effect = lower value",1 (inactive) and 0.821 (active)
same,normalized growth,"locus YHR079C, strain IRE1 (second series), stronger effect = lower value",1.01 (inactive)
same,normalized growth,"locus YHR079C, strain IRE1, stronger effect = lower value",0.78 (active)
same,normalized growth,"locus YHR094C, strain hxt1, stronger effect = lower value",1.02 (inactive)
same,normalized growth,"locus YHR129C, strain ARP1, stronger effect = lower value",0.992 (inactive)
same,normalized growth,"locus YHR142W, strain chs7, stronger effect = lower value",1.01 (inactive)
same,normalized growth,"locus YHR200W, strain rpn10, stronger effect = lower value",1.01 (inactive)
same,normalized growth,"locus YIL066C, strain RNR3, stronger effect = lower value",0.986 (inactive)
same,normalized growth,"locus YIL073C, strain SPO22, stronger effect = lower value",0.844 (inactive)
same,normalized growth,"locus YIL125W, strain kgd1, stronger effect = lower value",1.01 (inactive)
same,normalized growth,"locus YIR030C, strain dcg1, stronger effect = lower value",1.01 (inactive)
same,normalized growth,"locus YJL092W, strain hpr5, stronger effect = lower value",0.984 (inactive)
same,normalized growth,"locus YJL095W, strain BCK1 (second series), stronger effect = lower value",0.975 (inactive)
same,normalized growth,"locus YJL095W, strain BCK1, stronger effect = lower value",0.99 (inactive) and 0.818 (active)
same,normalized growth,"locus YJL115W, strain asf1, stronger effect = lower value",0.983 (inactive)
same,normalized growth,"locus YJL129C, strain trk1, stronger effect = lower value",0.966 (inactive)
same,normalized growth,"locus YJL134W, strain LCB3, stronger effect = lower value",1 (inactive)
same,normalized growth,"locus YJL154C, strain vps35, stronger effect = lower value",0.983 (inactive)
same,normalized growth,"locus YJL164C, strain tpk1, stronger effect = lower value",1 (inactive)
same,normalized growth,"locus YJL166W, strain qcr8, stronger effect = lower value",0.962 (inactive)
same,normalized growth,"locus YJL168C, strain set2, stronger effect = lower value",0.996 (inactive)
same,normalized growth,"locus YJL187C, strain SWE1 (second series), stronger effect = lower value",0.964 (inactive)
same,normalized growth,"locus YJR043C, strain POL32, stronger effect = lower value",1 (inactive)
same,normalized growth,"locus YJR066W, strain TOR1, stronger effect = lower value",0.732 (active)
same,normalized growth,"locus YJR075W, strain HOC1, stronger effect = lower value",1.02 (inactive)
